# From PubChem BioAssay (Tox21)
# Records with an inconclusive call do not appear. A call without a number means that no potency is given here. Values without a mark were called inactive. Active and inactive are the calls of the source. The call rests on the fitted dose curve; in most records, active means well fitted curve in the direction sought with a large enough effect in the repeat runs; inconclusive means weak or mixed curves; inactive means no such curve, though single readings can be large; an effect the other way counts as inactive or inconclusive.
# What was measured:
# [1] = A CellTox Green Cytotoxicity Assay to monitor cytotoxicity in HEK293 cells - 40 hour (AID 1224871); further: nearly all actives have a fitted effect of over 45% in size; further: potency means the concentration at half of the fitted maximal effect
# How it was run: (§1)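 HEK293 cells premixed with CellTox Green dye were seeded at 600 cells/well and left 5 h at 37 C/5% CO2 before pin transfer of 23 nL compound in DMSO. Fluorescence from dye bound to dead-cell DNA was read during 40 h treatment.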
# [2] = qHTS RealTime-Glo MT Cell Viability Assay in HEK293 cells - 16 hour (AID 1224872); further: nearly all actives have a fitted effect of over 50% in size; further: potency means the concentration at half of the fitted maximal effect; on activity change, negative = cytotoxicity: top concentration of the series differs between compounds
# How it was run: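 Luminescence generated by NanoLuc from substrate produced by living HEK293 cells served as the viability signal. Each value reflects the reading at its stated time point during continuous 40 h compound exposure at 37 C.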
# [3] = qHTS RealTime-Glo MT Cell Viability Assay in HEK293 cells - 40 hour (AID 1224874); settings: RealTime-Glo luminescence; max response: hits give low values; further: nearly all actives have a fitted effect of over 50% in size; further: potency means the concentration at half of the fitted maximal effect
# How it was run: (§2)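 HEK293 cells mixed with RealTime-Glo reagents (NanoLuc plus cell-permeant prosubstrate) at 600 cells/well, preincubated 5 h at 37 C/5% CO2, then given 23 nL compound in DMSO. Nonlytic luminescence from viable cells was read at 0, 8, 16, 24, 32 and 40 h.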
# [4] = A CellTox Green Cytotoxicity Assay to monitor cytotoxicity in HEK293 cells - 24 hour (AID 1224875); further: nearly all actives have a fitted effect of over 45% in size; further: potency means the concentration at half of the fitted maximal effect; on activity change: series mostly up to about 77 µM
# How it was run: as §1
# [5] = A CellTox Green Cytotoxicity Assay to monitor cytotoxicity in HepG2 cells - 16 hour (AID 1224876); further: nearly all actives have a fitted effect of over 45% in size; further: potency means the concentration at half of the fitted maximal effect
# How it was run: (§3)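 HepG2 cells were seeded together with the CellTox Green dye at 600 cells/well, left 5 h at 37 C/5% CO2, then given compounds in DMSO. Fluorescence from dye bound to dead-cell DNA was read repeatedly over 40 h of treatment at 37 C.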
# [6] = qHTS RealTime-Glo MT Cell Viability Assay in HepG2 cells - 32 hour (AID 1224877); further: nearly all actives have a fitted effect of over 55% in size; further: potency means the concentration at half of the fitted maximal effect
# How it was run: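 Tox21 10K library screened in qHTS format on HepG2 cells carrying RealTime-Glo reagents. Compounds were added after a 5 h preincubation, and the luminescent signal from continuous culture was measured repeatedly during 40 h treatment.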
# [7] = A CellTox Green Cytotoxicity Assay to monitor cytotoxicity in HepG2 cells - 24 hour (AID 1224878); further: nearly all actives have a fitted effect of over 45% in size; further: potency means the concentration at half of the fitted maximal effect
# How it was run: as §3
# [8] = A CellTox Green Cytotoxicity Assay to monitor cytotoxicity in HepG2 cells - 40 hour (AID 1224879); further: nearly all actives have a fitted effect of over 40% in size; further: potency means the concentration at half of the fitted maximal effect
# How it was run: as §3
# [9] = qHTS RealTime-Glo MT Cell Viability Assay in HEK293 cells - 0 hour (AID 1224880)
# How it was run: as §2
smiles,measurement,setting,value
O=C(O)C1(C(=O)Nc2ccc(Cl)cc2Cl)CC1,Potency,[1],inactive
same,Potency,[2],inactive
same,max response,[3],-17.6%
same,Potency,[4],inactive
same,Potency,[5],inactive
same,Potency,[6],inactive
same,Potency,[7],inactive
same,Potency,[8],inactive
CCCCCCCCCc1ccc(OCCOCCO)cc1,Potency,[1],13 µM (active)
same,Potency,[2],1.45 µM (active)
same,Potency,[3],1.03 µM (active)
same,Potency,[4],14.5 µM (active)
same,Potency,[5],20.5 µM (active)
same,Potency,[7],18.3 µM (active)
same,Potency,[8],20.5 µM (active)
COc1cc2c(cc1OC)C(C(C(=O)N(CCc1ccc(OC)c(OC)c1OC)CCc1ccc(OC)c(OC)c1OC)c1ccccc1)=NCC2 (stereo unspecified),Potency,[1],inactive
same,Potency,[2],3.01 µM (active)
same,Potency,[3],3.38 µM (active)
same,Potency,[4],inactive
same,Potency,[5],inactive
same,Potency,[7],inactive
CCO[Si](CCCCl)(OCC)OCC,Potency,[1],inactive
same,Potency,[2],inactive
same,max response,[3],0.203%
same,Potency,[4],inactive
same,Potency,[5],inactive
same,Potency,[6],inactive
same,Potency,[7],inactive
same,Potency,[9],inactive
CCC(CC)Nc1ccc(C)c(C)c1,Potency,[1],inactive
same,Potency,[2],inactive
same,max response,[3],12.5%
same,Potency,[4],inactive
same,Potency,[5],inactive
same,Potency,[6],inactive
same,Potency,[8],inactive
same,Potency,[9],inactive
CCCCCCOC(=O)NC(=N)c1ccc(NCc2nc3cc(C(=O)N(CCC(=O)OCC)c4ccccn4)ccc3n2C)cc1,Potency,[1],inactive
same,Potency,[2],9.52 µM (active)
same,Potency,[3],10.7 µM (active)
same,Potency,[4],inactive
same,Potency,[5],inactive
same,Potency,[7],23.9 µM (active)
same,Potency,[8],23.9 µM (active)
O=S(c1cc(Cl)cc(Cl)c1O)c1cc(Cl)cc(Cl)c1O,Potency,[1],inactive
same,Potency,[2],inactive
same,max response,[3],-7.88%
same,Potency,[4],inactive
same,Potency,[5],inactive
same,Potency,[6],inactive
same,Potency,[7],inactive
same,Potency,[8],inactive
same,Potency,[9],inactive
ClCCOCCOCCCl,Potency,[1],inactive
same,Potency,[2],inactive
same,max response,[3],5.38%
same,Potency,[4],inactive
same,Potency,[6],inactive
same,Potency,[9],inactive
NCc1ccccc1Sc1ccccc1CO,Potency,[1],inactive
same,Potency,[2],inactive
same,max response,[3],-17%
same,Potency,[4],inactive
same,Potency,[5],inactive
same,Potency,[6],inactive
same,Potency,[7],inactive
same,Potency,[8],inactive
same,Potency,[9],inactive
Cc1oc(-c2ccccc2)nc1CCOc1cccc2c1ccn2CCC(=O)O,Potency,[1],inactive
same,Potency,[2],inactive
same,max response,[3],-19%
same,Potency,[4],inactive
same,Potency,[5],inactive
same,Potency,[6],inactive
same,Potency,[7],inactive
same,Potency,[8],inactive
same,Potency,[9],inactive
CN(C)CCN(Cc1ccsc1)c1ccccn1,Potency,[1],inactive
same,Potency,[2],inactive
same,max response,[3],1.6%
same,Potency,[4],inactive
same,Potency,[5],inactive
same,Potency,[6],inactive
same,Potency,[7],inactive
same,Potency,[8],inactive
same,Potency,[9],inactive
NCC(=O)CCC(=O)O,Potency,[1],inactive
same,Potency,[2],inactive
same,max response,[3],7.89%
same,Potency,[4],inactive
same,Potency,[5],inactive
same,Potency,[6],inactive
same,Potency,[7],inactive
same,Potency,[9],inactive
C=CC(=O)OCCOc1ccccc1,Potency,[1],inactive
same,Potency,[2],inactive
same,max response,[3],2.45%
same,Potency,[4],inactive
same,Potency,[5],inactive
same,Potency,[6],inactive
same,Potency,[7],inactive
same,Potency,[8],inactive
same,Potency,[9],inactive
Brc1c2ccccc2c(Br)c2ccccc12,cytotoxicity increase,[1],-0.912% [at 6.97 µM]
same,"activity change, negative = cytotoxicity",[2],0.583% [at 6.97 µM]
same,max response,[3],1.72%
same,activity change,[4],"-0.621% [at 6.97 µM, hits give high values]"
same,cytotoxicity increase,[5],2.77% [at 6.97 µM]
same,"activity change, negative = cytotoxic",[6],0.723% [at 6.97 µM]
same,cytotoxicity,[7],2.45% [at 6.97 µM]
same,cytotoxicity increase,[8],-0.88% [at 6.97 µM]
same,"activity change, negative = cytotoxicity",[9],0.766% [at 6.97 µM]
Cc1ccc(C(C)OC(=O)C2(C)CCC(C(=O)O)C2(C)C)cc1 (stereo unspecified),Potency,[1],inactive
same,Potency,[2],inactive
same,max response,[3],8.96%
same,Potency,[4],inactive
same,Potency,[5],inactive
same,Potency,[6],inactive
same,Potency,[7],inactive
same,Potency,[8],inactive
same,Potency,[9],inactive
C[C@@H](c1ncncc1F)C(O)(Cn1cncn1)c1ccc(F)cc1F (stereo partly specified),Potency,[1],inactive
same,Potency,[2],inactive
same,max response,[3],3.08%
same,Potency,[4],inactive
same,Potency,[5],inactive
same,Potency,[6],inactive
same,Potency,[7],inactive
same,Potency,[8],inactive
same,Potency,[9],inactive
CCN(CC)c1ccc2c(-c3ccccc3C(=O)O)c3ccc(=[N+](CC)CC)cc-3oc2c1,Potency,[1],24.5 µM (active)
same,Potency,[2],34.7 µM (active)
same,Potency,[3],24.5 µM (active)
same,Potency,[4],24.5 µM (active)
same,Potency,[5],24.5 µM (active)
same,Potency,[7],21.9 µM (active)
same,Potency,[8],24.5 µM (active)
same,Potency,[9],inactive
CCN(CC)CCNc1ccc(CNC=O)c2sc3ccc(OC)cc3c(=O)c12,Potency,[1],19.5 µM (active)
same,Potency,[2],27.5 µM (active)
same,Potency,[3],8.71 µM (active)
same,Potency,[4],inactive
same,Potency,[5],inactive
same,Potency,[6],19.5 µM (active)
same,Potency,[7],inactive
same,Potency,[9],inactive
C=CC1CC2C=CC1C2 (stereo unspecified),Potency,[1],inactive
same,Potency,[2],inactive
same,max response,[3],2.72%
same,Potency,[4],inactive
same,Potency,[5],inactive
same,Potency,[6],inactive
same,Potency,[7],inactive
same,Potency,[8],inactive
O=P(O)(OCc1ccccc1)OCc1ccccc1,Potency,[1],inactive
same,Potency,[2],inactive
same,max response,[3],2.99%
same,Potency,[4],inactive
same,Potency,[5],inactive
same,Potency,[6],inactive
same,Potency,[7],inactive
same,Potency,[9],inactive
O=C(O)C(S)C(S)C(=O)O (stereo unspecified),Potency,[1],inactive
same,Potency,[2],inactive
same,max response,[3],3.09%
same,Potency,[4],inactive
same,Potency,[5],inactive
same,Potency,[6],inactive
same,Potency,[7],inactive
same,Potency,[8],inactive
same,Potency,[9],inactive
O=C(O)c1ccco1,Potency,[1],inactive
same,Potency,[2],inactive
same,max response,[3],9.61%
same,Potency,[4],inactive
same,Potency,[5],inactive
same,Potency,[6],inactive
same,Potency,[7],inactive
same,Potency,[8],inactive
same,Potency,[9],inactive
COc1ccc2cccc(CCNC(C)=O)c2c1,Potency,[1],inactive
same,Potency,[2],inactive
same,max response,[3],-8.88%
same,Potency,[4],inactive
same,Potency,[6],inactive
same,Potency,[9],inactive
